Measurements from PubChem BioAssay (EPA / NIEHS).
Results filed as inconclusive are left out. The source made the active and inactive calls. The calls were made as follows, unless noted: active = hit-call score of the fitted dose curve at least 0.9, where 1 is the maximum; inconclusive = response in the unintended direction; inactive = score below 0.9.

Test: CCTE_Shafer_MEA_dev_LDH: CCTE's Lactate Dehydrogenase Assay for Cytotoxicity in the Neural Network Formation Assay, Shafer Lab (AID 2284068);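 also: exposure for twelve days from plating with re-dosing on DIV 5 and 9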
In short: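 Primary rat cortical neurons were plated on PEI/laminin MEA plates and exposed from day 0 for twelve days, with compound renewed at DIV 5 and 9. Cytotoxicity was determined by spectrophotometric LDH assay relative to DMSO.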

Row | SMILES | AC50 | outcome
1 | O=P1(N(CCCl)CCCl)NCCCO1 (stereo unspecified) | 11600 nM (active) | 
2 | OCC(F)(F)OC(F)(F)C(F)(F)OC(F)(F)CO |  | inactive
3 | c1ccc(OP(Oc2ccccc2)Oc2ccccc2)cc1 |  | inactive
4 | O=C(O)C(F)(OC(F)(F)C(F)(F)C(F)(F)F)C(F)(F)F (stereo unspecified) |  | inactive
5 | CO/N=C(/C(=O)OC)c1ccccc1COc1ccccc1C | 811 nM (active) | 

Test: CCTE_Shafer_MEA_acute_AB: CCTE's Alamar Blue Assay for Cytotoxicity in the Neural Acute Assay, Shafer Lab (AID 2284069);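 also: active compounds lower the viability signal compared with DMSO wells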
In short: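 Primary rat cortical neurons on MEA plates, exposed acutely after baseline recording on day 13 or 15 post-plating. Viability by CellTiter Blue resazurin reduction (1:6 reagent dilution), fluorescence 544/590 nm; loss of signal versus DMSO.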

Row | SMILES | outcome
6 | CC(Cl)(Cl)C(=O)O | inactive
7 | CCOP(=S)(Oc1ccc([N+](=O)[O-])cc1)c1ccccc1 (stereo unspecified) | inactive
8 | c1ccc2c(c1)Nc1ccccc1S2 | inactive
9 | [N-]=[N+]=[N-] | inactive
10 | ClC(Cl)(Cl)c1ccccc1 | inactive
11 | COCCOCCO | inactive
12 | CCC(C)(C)c1ccc(O)cc1 | inactive

Test: CCTE_Shafer_MEA_dev_AB: CCTE's Alamar Blue Assay for Cytotoxicity in the Neural Network Formation Assay, Shafer Lab (AID 2284083);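 also: twelve days of exposure from plating with re-dosing on DIV 5 and 9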
In short: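 Primary rat cortical neurons on PEI-coated 48-well MEA plates, 1.5 x 10^5 cells/well in laminin drop; compound exposure from day 0 of plating for twelve days, renewed at medium changes on DIV 5 and 9. Viability read as resazurin reduction by fluorescence, relative to DMSO.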

Row | SMILES | outcome | AC50
13 | OCC(F)(F)OC(F)(F)C(F)(F)OC(F)(F)C(F)(F)OC(F)(F)CO | inactive | 
14 | c1cc2c3c(cccc3c1)CC2 | inactive | 
15 | O=C(O)C(F)(OC(F)(F)C(F)(F)C(F)(F)F)C(F)(F)F (stereo unspecified) | inactive | 
16 | CO/N=C(/C(=O)OC)c1ccccc1COc1ccccc1C |  | 1150 nM (active)
17 | CC(O)C(F)(F)C(F)(F)F (stereo unspecified) | inactive | 

Test: CCTE_Shafer_MEA_acute_LDH: CCTE's Lactate Dehydrogenase Assay for Cytotoxicity in the Neural Acute Assay, Shafer Lab (AID 2284086);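 also: active means LDH release rises above DMSO vehicle level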
In short: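 LDH released during 40 min compound exposure of primary rat cortical cultures, quantified by absorbance at 490 nm in collected medium. Fitting direction positive versus DMSO vehicle.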

Row | SMILES | outcome
18 | COP(=O)(CCC(=O)NCO)OC | inactive
19 | CC(Cl)(Cl)C(=O)O | inactive
20 | CCOP(=S)(Oc1ccc([N+](=O)[O-])cc1)c1ccccc1 (stereo unspecified) | inactive
21 | Cc1ccc(N)cc1N | inactive
22 | [N-]=[N+]=[N-] | inactive
23 | ClC(Cl)(Cl)c1ccccc1 | inactive
24 | COCCOCCO | inactive
25 | Nc1ccc2ccccc2c1 | inactive

Test: CCTE_Shafer_MEA_dev_mutual_information_norm: CCTE's Neural Network Formation Assay for Mutual Information Normalization, Shafer Lab (AID 2284091; active = hit-call score of the fitted dose curve at least 0.9, where 1 is the maximum; inactive = score below 0.9;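 as to AC50: mutual information between electrodes summarised as area under curve across four recording days; potency is for a decrease in mutual information relative to DMSO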)
In short: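 Shared information across electrodes, tracked on days 5, 7, 9 and 12 of network development and collapsed as trapezoidal area under the curve. Rat cortical cultures were treated continuously from plating, with treatment renewed at feeds on DIV 5 and 9; DMSO baseline, negative-direction fit.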

Row | SMILES | outcome | AC50
26 | O=P1(N(CCCl)CCCl)NCCCO1 (stereo unspecified) | inactive | 
27 | OCC(F)(F)OC(F)(F)C(F)(F)OC(F)(F)CO | inactive | 
28 | O=C(O)C(F)(F)OC(F)(F)C(F)(F)OC(F)(F)F | inactive | 
29 | OCC(F)(F)OC(F)(F)C(F)(F)OC(F)(F)C(F)(F)OC(F)(F)CO | inactive | 
30 | c1ccc(OP(Oc2ccccc2)Oc2ccccc2)cc1 | inactive | 
31 | c1cc2c3c(cccc3c1)CC2 | inactive | 
32 | O=C(O)C(F)(OC(F)(F)C(F)(F)C(F)(F)F)C(F)(F)F (stereo unspecified) | inactive | 
33 | O=C(O)C(F)(F)OC(F)(F)C(F)(F)OC(F)(F)C(=O)O | inactive | 
34 | O=C(O)C=CC(F)(C(F)(F)F)C(F)(F)F | inactive | 
35 | CO/N=C(/C(=O)OC)c1ccccc1COc1ccccc1C |  | 454 nM (active)
36 | CC(O)C(F)(F)C(F)(F)F (stereo unspecified) | inactive | 
